This is an account of results in PubChem BioAssay AID651564 (Sanford-Burnham Center for Chemical Genomics, 2012).

A short description of this test: fluorescent counter-screen in isolated mitochondria, dose response, counter-screen for MPTP inhibitor project, biochemical, fluorescence, uHTS hits (AID 651564). The conditions noted are these: isolated mitochondria counterscreen, fluorescence read-out.

The list shows a part of the results. A number with no mark means an inactive call. Calls of active or inactive are those of the source. No stated cut-off is given here; in the data, active means IC50 below about 80 µM; inactive means the rest.

For `O=C(COC(=O)c1ccccc1NC(=O)c1ccco1)Nc1ccc2c(c1)OC(F)(F)O2`, the 50% inhibitory concentration (IC50) is 10.7 µM (active).
Under `N=c1n(Cc2ccc(Cl)cc2)c2ccccc2n1CC(O)c1ccco1` (stereo not drawn) stands 13.1 µM (active).
Under `O=C(Nc1cccc(-c2cccc(Cl)c2)c1)C1CCN(C2CCC2)CC1` stands 33.6 µM (active).
In the case of `Cc1nn(Cc2ccccc2)c2c1C(c1ccccc1)C(C#N)=C(N)O2` (stereo not drawn), the IC50 was 69.8 µM (active).
For `CCOC(=O)c1c(NC(=O)CSc2cn(CC)c3ccccc23)sc2c1CCC2`, the IC50 is above 80 µM.
Consider `O=C(Nc1cccc(C(F)(F)F)c1)c1ccc(N2CCNCC2)c([N+](=O)[O-])c1`, for which the IC50 is above 80 µM.
Under `NC[C@H](Cc1ccccc1)NCCc1cc(C(F)(F)F)cc(C(F)(F)F)c1` stands 52.7 µM (active); under `COc1ccc(/C=C(/CC(=O)Nc2ccc(C)cc2)c2nc3ccccc3s2)cc1`, above 80 µM; under `Cc1ccc(-c2noc(CCC(=O)Nc3ccccc3N3CCN(C)CC3)n2)cc1`, above 80 µM.
The figure for `CCCC[C@@H]1CN=C(N)N1CCc1cc(C(F)(F)F)cc(C(F)(F)F)c1` is 28.5 µM (active); for `CCCCOC(=O)CNc1nnc(SCC(=O)OCC)[nH]c1=O` it is above 80 µM.
Under `CCNCCC(=O)N1c2ccccc2Sc2ccc(NC(=O)OCC)cc21` stands above 80 µM; under `Brc1ccc(CSc2ccc(-c3ccco3)nn2)cc1`, above 80 µM.
For `CCCCCCCCCCCCN1C(=O)CSC1c1cccnc1` (stereo not drawn), the concentration for half-maximal inhibition (IC50) is 12 µM (active).
Under `C[C@@H](CN1CCC[C@H]1CN1C(N)=NC[C@@H]1Cc1ccccc1)N1C[C@@H](Cc2ccccc2)N(CCCC2CCCC2)C1=N` stands 16.3 µM (active); under `CN1CCC[C@@H]1CCO[C@](C)(c1ccccc1)c1ccc(Cl)cc1`, above 80 µM; under `Clc1ccc(-c2cc(C3CCNCC3)[nH]n2)c(Cl)c1`, above 80 µM.
Consider `Fc1ccc(N2N=C(c3cccs3)CC2c2ccco2)c(F)c1` (stereo not drawn), for which the IC50 is above 80 µM.
The figure for `FC(F)(F)COc1nc(N2CCCCC2)nc(N2CCNCC2)n1` is above 80 µM.
Under `CCCCOc1ccc(CSC(=N)N)cc1[N+](=O)[O-]` stands above 80 µM.
For `O=C(c1ccc(Cl)cc1)c1ccc(OCC(O)CN2CCCCC2)cc1` (stereo not drawn), the IC50 is 34.8 µM (active).
As for `CN(C)Cc1ccccc1C1(O)c2ccccc2CSc2ccccc21` (stereo not drawn), the IC50 was above 80 µM.
In the case of `COc1ccc2sc(N(CCCN(C)C)C(=O)c3ccc(S(=O)(=O)N(C)C4CCCCC4)cc3)nc2c1`, the IC50 was 66.5 µM (active).
Under `COCCn1c(CN2CCC(Cc3ccccc3)CC2)nc2c1c(=O)n(C)c(=O)n2C` stands 5.73 µM (active); under `CCCC(C(=O)OCCN(CC)CC)(c1ccccc1)c1ccccc1`, 77.1 µM (active); under `CN(C)Cc1ccc(F)cc1Sc1cc(Cl)ccc1Cl`, 69.1 µM (active).
As for `CCCc1[nH]nc2c1C(c1c(C)nn(-c3ccccc3)c1Cl)C(C#N)=C(N)O2` (stereo not drawn), the IC50 is above 80 µM.
The figure for `O=C(NC1CCN(Cc2ccccc2)CC1)c1cc(Br)c(Br)[nH]1` is above 80 µM.
Take `Cc1ccc2c(c1)C1CN(C)CCC1N2S(=O)(=O)c1ccc(Oc2ccc([N+](=O)[O-])cc2)cc1` (stereo not drawn): the IC50 is above 80 µM.
Take `Cc1cc(C)c(NC(=O)C[N+](C)(C)CC(O)COc2cccc3ccccc23)c(C)c1` (stereo not drawn): the 50% inhibitory concentration (IC50) was 47.5 µM (active).
For `CCCCc1nc(NCCN)c(C#N)c2c1CSC(C)(C)C2`, the IC50 was above 80 µM.
The figure for `NC(N)=N/N=C/c1ccc(Cl)c([N+](=O)[O-])c1` is 71.5 µM (active).
Under `CC1(C)CC(=O)c2sc(N)nc2C1` stands above 80 µM.
